Calls of active or inactive are those of the source.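 How the source made its calls, unless noted: active means fluorescence slope higher than the sample average by over 3 SD (cut at about -0.22 in these data, passing the limit was not always enough); inactive means the rest.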
Each compound was assayed against Voltage-gated potassium channel subunit beta-2 (Rattus norvegicus) (UniProt P62483) (assay: KvBeta enzyme negative modulators, primary screen, biochemical, NADPH fluorescence (AID 622;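 further: slope of raw intensity against log time taken from 70 to 1610 s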)). Details: recombinant KvBeta, 4-cyanobenzaldehyde reduction, at 10 µM, hits give high values.
Voltage-gated potassium channel subunit beta-2 (Rattus norvegicus), sequence (P62483 whole entry, looked up): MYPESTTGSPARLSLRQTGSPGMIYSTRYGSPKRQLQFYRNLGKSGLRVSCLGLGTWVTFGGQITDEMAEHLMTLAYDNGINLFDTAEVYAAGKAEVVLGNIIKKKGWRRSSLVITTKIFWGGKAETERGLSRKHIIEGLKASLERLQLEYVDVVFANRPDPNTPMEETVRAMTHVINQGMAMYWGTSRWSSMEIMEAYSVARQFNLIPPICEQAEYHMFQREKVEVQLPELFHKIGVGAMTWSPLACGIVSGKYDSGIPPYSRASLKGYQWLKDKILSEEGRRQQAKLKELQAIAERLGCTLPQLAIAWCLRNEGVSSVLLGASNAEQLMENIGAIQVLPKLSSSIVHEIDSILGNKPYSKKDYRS

| Compound | fluorescence slope |
| --- | --- |
| CC(c1ccco1)N(C(=O)COc1ccc(Cl)cc1Cl)c1ccccn1 (stereo not given) | -0.466 (inactive) |
| O=S(=O)(c1ccc(OCC(O)CN2CCC(Cc3ccccc3)CC2)cc1)N1CCOCC1 (stereo not given) | -0.46 (inactive) |
| Cc1nc(SCC(=O)NCc2ccco2)c2c(C)c(C)sc2n1 | -0.558 (inactive) |
| CC(C)(C)n1ncc2c(=O)n(CC(=O)NCc3ccco3)cnc21 | -0.574 (inactive) |
| Cc1cccn2c(=O)c3cc(C#N)c(=NC(=O)c4cccnc4)n(CC4CCCO4)c3nc12 (stereo not given) | -0.0377 (active) |
| CCOC(=O)CS(=O)(=O)c1nc(-c2ccccc2)cc(C(F)(F)F)n1 | -0.462 (inactive) |
| CCOC(=O)c1ccc(NC2OC(=O)c3ccccc32)cc1 (stereo not given) | -0.216 (inactive) |
| CC(C)C(=O)Nc1cccc(NC(=O)c2cccnc2)c1 | -0.611 (inactive) |
| Cc1ccc(C)n1NC(=O)c1ccco1 | -0.567 (inactive) |
| CCCN1CCN(CCCNC(=O)Cn2nc(-c3ccc(Cl)cc3)ccc2=O)CC1 | -0.552 (inactive) |
| Cc1cccc(-n2c(Cc3cc(=O)[nH]c(=O)[nH]3)nnc2SCC(=O)NCc2ccco2)c1 | -0.529 (inactive) |
| COc1ccc(CN2C(=O)c3cccnc3C2Nc2cc(Cl)ccc2OC)cc1 (stereo not given) | -0.445 (inactive) |
| CS(=O)(=O)N(CC(=O)O)c1cccc(Cl)c1 | -0.544 (inactive) |
| O=C(Nc1ccccc1C(=O)N1CCCCCC1)c1cccc(S(=O)(=O)N2CCOCC2)c1 | -0.572 (inactive) |
| COC(=O)c1ccc(CSc2nc3c(cnn3-c3ccc(C)c(C)c3)c(=O)[nH]2)o1 | -0.388 (inactive) |
| CCn1nnnc1SCC(=O)Nc1nnc(C(C)C)s1 | -0.361 (inactive) |
| COCCNC(=O)CN(C)S(=O)(=O)c1ccc2c(c1)OCCO2 | -0.527 (inactive) |
| Cc1nc(C)c(C(=O)OCC(=O)N2CCN(c3ccccc3)CC2)s1 | -0.567 (inactive) |
| CCOC(=O)CNc1ccc2c(c1)OCO2 | -0.488 (inactive) |
| Cc1ccc(S(=O)(=O)N(CC(=O)N2CCOCC2)CC(=O)N2CCOCC2)cc1 | -0.486 (inactive) |

| Compound | fluorescence slope |
| --- | --- |
| Cc1cc(Cl)ccc1OCCCC(=O)N1CCOCC1 | -0.503 (inactive) |
| CCC1(CC)NC(=O)NC1=O | -0.588 (inactive) |
| CC(=O)N1C(=O)C2(Nc3ccccc3N2)c2ccccc21 | -0.283 (inactive) |
| CC1(C)OC(=O)C(=CNc2ccccc2)C(=O)O1 | -0.617 (inactive) |
| C=CCn1c(C)cc(C(=O)CSc2nc3ccccc3c(=O)[nH]2)c1C | -0.52 (inactive) |
| CCOC(=O)N1CCN(C(=O)CCc2c(C)nc3c(c(C)nn3-c3ccc(C)c(C)c3)c2C)CC1 | -0.594 (inactive) |
| CSc1ccccc1NC(=O)CN(Cc1ccccc1)S(C)(=O)=O | -0.564 (inactive) |
| CCOC(=O)c1[nH]c(C)c(C(=O)Nc2ccc(C)c(Cl)c2)c1C | -0.446 (inactive) |
| CC(=O)NC1=NC(=O)/C(=C/N2CCCCC2)S1 | -0.459 (inactive) |
| COc1ccccc1C1C(C(C)=O)=C(O)C(=O)N1CCc1ccccc1 (stereo not given) | -0.549 (inactive) |
| CCCn1c2c(c(O)c(C(=O)Nc3ccc(C)cn3)c1=O)CCCC2 | -0.546 (inactive) |
| O=c1oc2ccccc2n1CCc1ccccc1 | -0.522 (inactive) |
| Cc1ccc(-n2nc(-c3cccs3)cc2C(=O)NCC2CCCO2)c(C)c1 (stereo not given) | -0.405 (inactive) |
| CC1(C)CC(=O)c2c(O)cc(O)cc2O1 | -0.482 (inactive) |
| CCOC(=O)C1C(=O)OC(C)(C)C1C(C)C(=O)c1ccc(OC)cc1 (stereo not given) | -0.47 (inactive) |
| N#CCSc1nc(-c2ccccc2)cs1 | -0.566 (inactive) |
| CCCOc1ccc([C@@H]2C3CN(C(=O)OCC)CC=C3C(C#N)=C(N)C2(C#N)C#N)cc1OC (stereo not given in full) | -0.237 (inactive) |
| O=C(CSc1nc(C2CCCCC2)n(-c2ccccc2)n1)NCCN1C(=O)CSC1=O | -0.572 (inactive) |
| CC(=O)OCC(=O)c1ccc2ccn(C(C)=O)c2c1 | -0.258 (inactive) |
| CS(=O)(=O)Nc1ccc(C(=O)NCCc2ccccc2)cc1 | -0.535 (inactive) |

Each compound was assayed against Voltage-gated potassium channel subunit beta-2 (Rattus norvegicus) (UniProt P62483) (assay: KvBeta positive modulators, primary screen, biochemical, NADPH fluorescence (AID 623;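 active means NADPH fluorescence slope more negative than the mean of all samples by about 3 SD, 99.7% confidence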;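 further: fluorescence intensity change per second fitted from 20 to 320 s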)). Details: Recombinant KvBeta, NADPH fluorescence decrease slope, 10 min; at 10 µM; hits give low values.

| Compound | NADPH fluorescence slope |
| --- | --- |
| CC(c1ccco1)N(C(=O)COc1ccc(Cl)cc1Cl)c1ccccn1 (stereo not given) | -6.4e-05 (inactive) |
| O=S(=O)(c1ccc(OCC(O)CN2CCC(Cc3ccccc3)CC2)cc1)N1CCOCC1 (stereo not given) | -4e-06 (inactive) |
| Cc1nc(SCC(=O)NCc2ccco2)c2c(C)c(C)sc2n1 | -3.9e-05 (inactive) |
| CC(C)(C)n1ncc2c(=O)n(CC(=O)NCc3ccco3)cnc21 | 3.5e-06 (inactive) |
| Cc1cccn2c(=O)c3cc(C#N)c(=NC(=O)c4cccnc4)n(CC4CCCO4)c3nc12 (stereo not given) | -8.2e-07 (inactive) |
| CCOC(=O)CS(=O)(=O)c1nc(-c2ccccc2)cc(C(F)(F)F)n1 | -1.5e-05 (inactive) |
| CCOC(=O)c1ccc(NC2OC(=O)c3ccccc32)cc1 (stereo not given) | -2.5e-05 (inactive) |
| CC(C)C(=O)Nc1cccc(NC(=O)c2cccnc2)c1 | 7.6e-06 (inactive) |
| Cc1ccc(C)n1NC(=O)c1ccco1 | -1.3e-05 (inactive) |
| CCCN1CCN(CCCNC(=O)Cn2nc(-c3ccc(Cl)cc3)ccc2=O)CC1 | -8.1e-05 (inactive) |
| Cc1cccc(-n2c(Cc3cc(=O)[nH]c(=O)[nH]3)nnc2SCC(=O)NCc2ccco2)c1 | -4.9e-05 (inactive) |
| COc1ccc(CN2C(=O)c3cccnc3C2Nc2cc(Cl)ccc2OC)cc1 (stereo not given) | 0.00011 (inactive) |
| CS(=O)(=O)N(CC(=O)O)c1cccc(Cl)c1 | -0.00014 (inactive) |
| O=C(Nc1ccccc1C(=O)N1CCCCCC1)c1cccc(S(=O)(=O)N2CCOCC2)c1 | -2.1e-05 (inactive) |
| COC(=O)c1ccc(CSc2nc3c(cnn3-c3ccc(C)c(C)c3)c(=O)[nH]2)o1 | 0.000113 (inactive) |
| CCn1nnnc1SCC(=O)Nc1nnc(C(C)C)s1 | -4.7e-05 (inactive) |
| COCCNC(=O)CN(C)S(=O)(=O)c1ccc2c(c1)OCCO2 | 1.9e-05 (inactive) |
| Cc1nc(C)c(C(=O)OCC(=O)N2CCN(c3ccccc3)CC2)s1 | -2e-05 (inactive) |
| CCOC(=O)CNc1ccc2c(c1)OCO2 | -0.000182 (inactive) |
| Cc1ccc(S(=O)(=O)N(CC(=O)N2CCOCC2)CC(=O)N2CCOCC2)cc1 | -1.3e-05 (inactive) |

| Compound | NADPH fluorescence slope |
| --- | --- |
| Cc1cc(Cl)ccc1OCCCC(=O)N1CCOCC1 | -0.000205 (inactive) |
| CCC1(CC)NC(=O)NC1=O | -8.1e-05 (inactive) |
| CC(=O)N1C(=O)C2(Nc3ccccc3N2)c2ccccc21 | -1.3e-05 (inactive) |
| CC1(C)OC(=O)C(=CNc2ccccc2)C(=O)O1 | -1.8e-06 (inactive) |
| C=CCn1c(C)cc(C(=O)CSc2nc3ccccc3c(=O)[nH]2)c1C | -3.3e-05 (inactive) |
| CCOC(=O)N1CCN(C(=O)CCc2c(C)nc3c(c(C)nn3-c3ccc(C)c(C)c3)c2C)CC1 | 1.1e-05 (inactive) |
| CSc1ccccc1NC(=O)CN(Cc1ccccc1)S(C)(=O)=O | -3.2e-05 (inactive) |
| CCOC(=O)c1[nH]c(C)c(C(=O)Nc2ccc(C)c(Cl)c2)c1C | 1.5e-05 (inactive) |
| CC(=O)NC1=NC(=O)/C(=C/N2CCCCC2)S1 | -3.8e-05 (inactive) |
| COc1ccccc1C1C(C(C)=O)=C(O)C(=O)N1CCc1ccccc1 (stereo not given) | -3.7e-05 (inactive) |
| CCCn1c2c(c(O)c(C(=O)Nc3ccc(C)cn3)c1=O)CCCC2 | -6e-05 (inactive) |
| O=c1oc2ccccc2n1CCc1ccccc1 | -0.000209 (inactive) |
| Cc1ccc(-n2nc(-c3cccs3)cc2C(=O)NCC2CCCO2)c(C)c1 (stereo not given) | -8.6e-05 (inactive) |
| CC1(C)CC(=O)c2c(O)cc(O)cc2O1 | -4.2e-05 (inactive) |
| CCOC(=O)C1C(=O)OC(C)(C)C1C(C)C(=O)c1ccc(OC)cc1 (stereo not given) | 3.2e-06 (inactive) |
| N#CCSc1nc(-c2ccccc2)cs1 | -1.8e-05 (inactive) |
| CCCOc1ccc([C@@H]2C3CN(C(=O)OCC)CC=C3C(C#N)=C(N)C2(C#N)C#N)cc1OC (stereo not given in full) | -2.5e-05 (inactive) |
| O=C(CSc1nc(C2CCCCC2)n(-c2ccccc2)n1)NCCN1C(=O)CSC1=O | -4.9e-05 (inactive) |
| CC(=O)OCC(=O)c1ccc2ccn(C(C)=O)c2c1 | -1.1e-05 (inactive) |
| CS(=O)(=O)Nc1ccc(C(=O)NCCc2ccccc2)cc1 | -1.7e-06 (inactive) |

Source: PubChem BioAssay
